The other results are listed elsewhere or left out. Inconclusive results are not listed. Calls of active or inactive are those of the source. Calls follow the shape of the dose curve; as a rule, active = well fitted inhibition curve with a large enough effect; inconclusive = small, poorly fitted or top-dose-only effect, or another doubt; inactive = no such curve, though single readings can be large or run the other way.
The compounds below were run against Luciferin 4-monooxygenase (Photinus pyralis) (UniProt P08659) (assay: Biochemical FLuc counterscreen for small molecule modulators of PMP22 gene expression (AID 1508640)). Details: purified P. pyralis FLuc, luminescence, 10 min; series mostly up to 57.5 µM.
From the text: Assay Provider: Jim Inglese Ph.D. National Center for Advancing Translational Science, National Institutes of Health, Rockville, MD CMT is a heterogeneous group of neurological disorders that affect approximately 1 in 2,500 people. In particular, the most common form of CMT, CMT1A is genetically linked to the duplication of the PMP22 gene which leads to Schwann cell overexpression, thus manifesting itself as a typical case of dose-sensitive diseases. To identify small molecule compounds that can mediate the expression of PMP22 we developed a phenotypic assay screening strategy by utilizing genome editing techniques to construct Schwann cell lines containing novel reporter technology to monitor the transcriptional or translational regulation of PMP22. For high sensitivity we use a bioluminescent reporter system embedded in the 3' UTR of the PMP22 gene (S16(c9) Pmp22-F2sN) to identify compounds that inhibit gene expression. […] We can further discriminate the effect of all transcriptionally active molecules on PMP22 translation or stability with an assay that incorporates a short NLuc peptide (HiBiT) at the C-terminus of expressed PMP22 (S16(f8) PMP22-HiBiT) allowing alpha complementation and luminescence detection of membrane-associated PMP22 protein. These assays were screened against the NCATS Sytravon Library Collection. Miniaturization of these assays to 1536-well plate format for quantitative high throughput screening (qHTS) yielded rich data sets immediately from the qHTS assay (S16(c9) Pmp22-F2sN), when compared with data from a cell viability assay (Cell TiterGlo) to identify compounds that decreased the output signals through cellular toxicity to streamline the selection process of actives for subsequent characterization using the HiBiT assay (S16(f8) PMP22-HiBiT).
Biochemical FLuc assay PROTOCOL TABLE (format as described by Inglese J, Shamu CE and Guy RK. 2007) SEQUENCE No. (e.g., 1, 2, 3, etc.); PARAMETER (e.g., Cells, Incubation, Reagent, etc.); VALUE and DESCRIPTION. 1. Reagent. Add 3 uL substrate per well into Greiner 1536-well white/solid bottom high base, medium binding plates. 2. Compounds. Library compounds and controls added at 23nL per well, transferred by Pin Tool. 3. Incubation. Incubate plates 15 min at ambient temperature. 4. Reagent. Add 1uL FLuc enzyme solution per well of Greiner 1536-well plates. 5. Incubation. Incubate plates at room temperature for 10 min., protect from light. 6. Detector. FLuc luminescence measured using CCD-based camera (Viewlux). NOTES (numbers refer to Sequence numbers above; values are from representative experiments) 1. Dispense freshly prepared substrate (final concentration of 10 uM D-Luciferin, 10 mM Mg-Acetate, 50 mM Tris Acetate pH 7.6, 10 uM ATP, 0.01 % Tween-20, 0.05 % BSA) into 1,536-well Greiner white/solid bottom high base, medium binding plates. Protect from light. 4. Freshly prepared enzyme solution containing 10 nM P. pyralis in 50 mM Tris Acetate was filtered through a […] prior to dispensing. 6. Luminescence Read (Fluc): Clear filter; Exposure = 10 sec, Gain = High, Speed = Slow, Binning = 2X REFERENCES: 1. Inglese J, Shamu CE and Guy RK, Reporting data from high throughput screening of small molecule libraries, Nature Chemical Biology, 2007, 3(8): 438-441. doi.org/10.1038/nchembio0807-438 2. Yasgar A, Shinn P, Jadhav A, Auld DS, Michael S, Zheng W, Austin CP, Inglese J and Simeonov A, Compound Management for Quantitative High-Throughput Screening. J. Assoc. Lab. Auto., 2008, 13: 79-89. doi: 10.1016/j.jala.2007.12.004 3. […] Chemistry & Biology, 2012, 19: 1060-1072. doi.org/10.1016/j.chembiol.2012.07.015

Luciferin 4-monooxygenase (Photinus pyralis), sequence (P08659 whole entry, looked up): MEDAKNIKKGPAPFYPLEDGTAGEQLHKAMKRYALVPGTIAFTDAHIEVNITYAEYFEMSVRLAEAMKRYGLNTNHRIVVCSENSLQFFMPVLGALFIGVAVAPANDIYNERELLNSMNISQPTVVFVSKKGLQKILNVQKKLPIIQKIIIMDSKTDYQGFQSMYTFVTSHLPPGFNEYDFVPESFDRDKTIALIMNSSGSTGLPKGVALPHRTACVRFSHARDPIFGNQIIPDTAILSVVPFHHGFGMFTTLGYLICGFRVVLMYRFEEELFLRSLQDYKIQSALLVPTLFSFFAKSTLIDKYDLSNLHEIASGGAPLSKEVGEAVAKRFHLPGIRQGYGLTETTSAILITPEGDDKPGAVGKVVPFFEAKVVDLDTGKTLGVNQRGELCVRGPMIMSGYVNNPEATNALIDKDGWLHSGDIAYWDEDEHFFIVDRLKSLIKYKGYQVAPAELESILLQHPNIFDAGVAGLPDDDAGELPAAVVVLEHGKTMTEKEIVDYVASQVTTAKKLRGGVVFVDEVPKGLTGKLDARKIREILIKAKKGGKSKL

| SMILES | outcome |
| --- | --- |
| Cc1ccc(NC(=O)c2nc(S(=O)(=O)Cc3cccc(C)c3)ncc2Cl)cc1 | inactive |
| CC(C)(C)c1ccc(C(=O)NCC(c2ccco2)S(=O)(=O)c2ccc(F)cc2)cc1 (centres undefined) | inactive |
| Cc1cc(OCC(=O)NCC2(N(C)C)CCCCC2)cc(C)c1Cl | inactive |
| Cc1ccc(OCCSc2nc3ccc(NC(=O)COc4ccc(C)cc4)cc3s2)cc1 | inactive |
| O=S(=O)(c1ccc(Cl)cc1)c1nnn2c1nc(NC1CCCC1)c1sccc12 | inactive |
| Cc1sc(C2C(C#N)=C(N)N(c3cccc(Cl)c3)C3=C2C(=O)CCC3)cc1CN1CCOCC1 (centres undefined) | inactive |
| Cc1nnc(SCC(=O)NCc2ccccc2Cl)c2nn(-c3ccccc3)c(C)c12 | inactive |
| COc1ccccc1Nc1c2c(nc3ccc(NC(=O)/C=C/c4cc(OC)c(OC)c(OC)c4)cc13)CCCC2 | inactive |
| CCOCCCNC(=O)c1c(NC(=O)c2nc(SC)ncc2Cl)sc2c1CCCC2 | inactive |
| CCCN1C(=O)C(O)(CC(=O)c2ccc(CC)cc2)c2cc(Br)ccc21 (centres undefined) | inactive |
| Cc1ccc(C)n1-c1nnc(N2CCC(C(=O)NCc3ccccc3Cl)CC2)s1 | inactive |
| COc1cccc(NC(=O)CSC2=Nc3ccccc3C3=NC(CC(=O)NC4CCCCC4)C(=O)N23)c1 (centres undefined) | inactive |
| Cc1ccc(Cn2c(C)c3cnn(CC(=O)NCc4ccccc4)c(=O)c3c2C)cc1 | inactive |
| O=C(NCCCN1CCN(c2cccc(Cl)c2)CC1)c1nnc(Cc2ccc(F)cc2Cl)o1 | inactive |
| O=C(c1ccc(C(F)(F)F)cc1)N1CCC(c2nc(-c3ccc(S(=O)(=O)N4CCCC4)cc3)no2)CC1 | inactive |
| Cc1ccccc1CNC(=O)CSc1nnc(C)c2c(C)n(-c3ccccc3)nc12 | inactive |
| COc1ccccc1-c1cc(C(F)(F)F)nc(S(=O)(=O)CCCC(=O)Nc2ccc(F)cc2F)n1 | inactive |
| CCCn1c(=N)c(C(=O)NCc2ccccc2)cc2c(=O)n3cccc(C)c3nc21 | inactive |
| CCOC(=O)c1c(C)[nH]c(CCC(=O)NCCCN2CCN(c3cccc(Cl)c3)CC2)c1C | inactive |
| CCOC(=O)c1c(C)[nH]c(CCC(=O)NCCCN2CCN(c3cc(C)ccc3C)CC2)c1C | inactive |

| SMILES | outcome |
| --- | --- |
| CCCn1c2ccccc2c2cnn(CC(=O)NCC3CCN(Cc4ccc(C)cc4)CC3)c(=O)c21 | inactive |
| O=C(c1ccc2c(c1)N(Cc1ccc(F)cc1)C(=O)c1ccccc1S2(=O)=O)N1CCN(c2ccccn2)CC1 | inactive |
| CC(=O)N1CCCc2cc(S(=O)(=O)N3CCCC(C(=O)N4CCN(c5cccc(Cl)c5)CC4)C3)ccc21 (centres undefined) | inactive |
| COc1ccc(-c2onc(C)c2C)cc1S(=O)(=O)NCC1CCN(Cc2cccc(F)c2)CC1 | inactive |
| Cc1cc(F)ccc1NS(=O)(=O)c1ccc(-n2cccn2)cc1 | inactive |
| CCOC(=O)C1CCN(C(=O)CSc2c3c(nc4ccc(Cl)cc24)CCCC3)CC1 | inactive |
| CCC1=Nc2cc(C(=O)NCCCOC(C)C)ccc2Sc2ccc(C)cc21 | inactive |
| CCc1ccc(C2CC(=O)c3c([nH]c(C(=O)OCc4ccc(C)cc4)c3C)C2)cc1 (centres undefined) | inactive |
| CCOC(=O)c1ccc(NC(=O)CSc2nc3c([nH]c4ccccc43)c(=O)n2C)cc1 | inactive |
| CCCS(=O)(=O)c1ncc(Cl)c(C(=O)Nc2scc(-c3ccccc3)c2C(=O)OCC)n1 | inactive |
| Cc1ccc(CCNC(=O)C2CCN(c3nnc(-n4cccc4CNc4ccc(C)cc4)s3)CC2)cc1 | inactive |
| CCC1CCCCN1CCCNC(=O)c1cc2c(Cl)nc3ccccc3c2s1 (centres undefined) | inactive |
| COc1ccc(CCNC(=O)c2cc(=O)c3c(C)cc(C)cc3o2)cc1OC | inactive |
| CCOc1ccc(NC(=O)c2c(NC(=O)Cc3ccccc3)sc3c2CCC(C)C3)cc1 (centres undefined) | inactive |
| O=C(CCS(=O)(=O)c1ccccc1)N(Cc1cccnc1)c1nc2c(F)cccc2s1 | inactive |
| Cc1cccc(Nc2cc(C)nc(-n3nc(C)cc3C)n2)c1 | inactive |
| CCCCOc1ccc(CN2C(=O)C(=O)c3cc(Br)cc(C)c32)cc1OC | inactive |
| COc1cccc(NC(=O)N(Cc2cn(C)c3ccccc23)C2CCCCCC2)c1 | inactive |
| CCOC(=O)c1ccc(N2C(=O)c3n[nH]c(C)c3C2c2ccc(O)c(OC)c2)cc1 (centres undefined) | inactive |

— PubChem BioAssay (NCATS)
